Where “and” joins values, the source holds several entries; their conditions need not be identical. Identical values can stand only once. Records with an inconclusive call do not appear. Calls of active or inactive are those of the source. Unless noted, the limit is not given here; nearly all actives have AC50 up to about 26 µM.

A short description of experiment [1]: growth inhibition of DIPG glioma cells, dose response, cell-based, SU-DIPG-XVII, MIPE5.0, CellTiter-Glo, qHTS (AID 1347060).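 As to AC50: cells exposed to compound for 48 hours before viability readout.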 To be noted: SU-DIPG-XVII viability, CellTiter-Glo ATP luminescence.
A short description of experiment [2]: growth inhibition of DIPG glioma cells, dose response, cell-based, JHH-DIPG-1, MIPE4.0, CellTiter-Glo, qHTS (AID 1347062; cut-off not given, nearly all actives have AC50 up to about 27 µM;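 as to AC50: cells exposed to compound for two days before readout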). To be noted: JHH-DIPG-1 viability, CellTiter-Glo ATP luminescence.
Experiment [3] can be described thus: growth inhibition of DIPG glioma cells, dose response, cell-based, SU-DIPG-IV, MIPE4.0, CellTiter-Glo, qHTS (AID 1347063; cut-off not given, nearly all actives have AC50 up to about 30 µM;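 also: compound exposure lasted 48 hours before the viability readout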). To be noted: SU-DIPG-IV viability, CellTiter-Glo ATP luminescence.
A short description of experiment [4]: growth inhibition of DIPG glioma cells, dose response, cell-based, SU-DIPG-XIII, MIPE5.0, CellTiter-Glo, qHTS (AID 1347064; cut-off not given, nearly all actives have AC50 up to about 23 µM;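 as to AC50: cells exposed to compound for 48 hours before the viability read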). Conditions: SU-DIPG-XIII viability, CellTiter-Glo ATP luminescence.
Experiment [5] in a line: viability loss in pontine glioma line – cell-based, SU-DIPG-XXV, MIPE5.0, CellTiter-Glo, qHTS, dose response (AID 1347065).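 Also: cells exposed to compound for 48 hours before ATP readout.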 Conditions: CellTiter-Glo ATP luminescence.
Experiment [6] in a line: SU-DIPG-VI glioma cell viability, MIPE4.0 library, CellTiter-Glo luminescence, qHTS (AID 1347066; cut-off not given, nearly all actives have AC50 up to about 30 µM;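 also: cells exposed to compound for 48 hours before readout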). Conditions: CellTiter-Glo ATP luminescence.
The nature of experiment [7]: JHH-DIPG-1 glioma cell viability, MIPE5.0 library, CellTiter-Glo luminescence, qHTS (AID 1347067).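 Also: cells exposed to compound for 48 hours before readout.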 To be noted: JHH-DIPG-1 glioma viability, CellTiter-Glo ATP luminescence.
A short description of experiment [8]: SU-DIPG-XXV glioma cell viability, MIPE5.0 library, qHTS (AID 1347068; cut-off not given, nearly all actives have IC50 up to about 30 µM;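 as to IC50: cells exposed to compound for 48 hours before viability readout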).
The nature of experiment [9]: sensitizers of A549 cells to miR-34 induction, primary screen, imaging, A549 dox-inducible miR-34, nuclei and caspase counts (AID 1347080;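 active = compounds whose cell count with miR-34 switched on is under 0.7 times the count with it off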). To be noted: A549 miR-34 inducible, Hoechst nuclei count, 48 h.
Experiment [10] is described as follows: survival rescue of mitochondrial mutant cells in low glucose, primary screen, MELAS cybrids, Rieske KO mouse fibroblasts, CellTiter-Glo (AID 1508586;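 active = mean z-score across replicates of 1.96 or higher in either the MELAS or the Rieske mutant cell line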;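 also: z relative to plate mean and SD of compound and empty wells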).
[11] abbreviates: stronger effect = lower value, cell number ratio, induced over uninduced.
Setting [12] is: measured here: relative caspase fold change +Dox/-Dox.
[13] abbreviates: measured here: total cells with miR-34 induction, stronger effect = lower value.
Where [14] appears, read: measured here: total cells without miR-34 induction.

As for `C=CC(=O)Nc1cc2c(Nc3ccc(F)c(Cl)c3)ncnc2cc1C#CC(C)(C)N1CCN(C)CC1`, the AC50 in experiment [1] is 2.95 µM (active); in [2], 5.26 µM (active); in experiment [3], 1.87 µM (active); in [4], 4.68 µM (active); in [5] it was 5.9 µM (active); in experiment [6] it was 5.9 µM (active). Besides, in experiment [7], the AC50 is 4.17 µM (active). For the same compound, the IC50 in [8] is 7.42 µM (active).
For the compound `Cn1c2ccccc2c2c3c(c4c5ccccc5n(CCC#N)c4c21)CNC3=O`, the AC50 in experiment [1] is 8.33 µM (active); in experiment [3] it was 0.148 µM (active); in [4] it was 13.2 µM (active); in experiment [5] it was 7.42 µM (active); in experiment [7], 11.8 µM (active). Besides, the call in experiment [2] was inactive. Further, the fold change in [9] (setting [11]) is 0.591 (active); in experiment [9] (setting [12]) it was 1.06. Moreover, the results for the cell count in experiment [9] (setting [13]) and in experiment [9] (setting [14]) were 1520 and 2580, respectively.
On to `CNC(=O)c1nn(C)c2c1C(C)(C)Cc1cnc(Nc3ccc(N4CCN(C)CC4)cc3)nc1-2`, for which the AC50 in [1] was 5.9 µM (active); in [2] it was 2.35 µM (active); in experiment [3], 14.8 µM (active); in experiment [4], 6.61 µM (active); in experiment [5], 2.35 µM (active); in experiment [7] it was 8.33 µM (active). Further, the IC50 in experiment [8] is 9.34 µM (active). Besides, the fold change in [9] (setting [11]) is 1.12 (inactive); in experiment [9] (setting [12]) it was 0.794. Further, the cell count in [9] (setting [13]) was 1220; in experiment [9] (setting [14]), 1090. In addition, the z-score was 4.48 (active) in [10] (MELAS cybrid survival, CellTiter-Glo 48 h, stronger effect = higher value) and -3.65 in experiment [10] (Rieske KO mouse fibroblast survival, CellTiter-Glo 72 h).
As for `O=C1NC(=O)/C(=C/c2ccc3c(c2)OC(F)(F)O3)S1`, the result in experiment [1], in [2], in experiment [3], in [4], in experiment [5] and in [7] was inactive. The compound was called inactive in experiment [8]. Besides, the fold change in experiment [9] (setting [11]) is 0.88 (inactive) and 0.952 (inactive); in experiment [9] (setting [12]), 1.16 and 0.645. The cell count was 8070 and 5980 in experiment [9] (setting [13]); 9160 and 6280 in [9] (setting [14]).
Turning to `COc1cc2nc(-c3cc(F)ccc3O)nc(N[C@@H]3CNC[C@H]3C(C)(C)O)c2cc1OC`, the AC50 in experiment [1] is 9.34 µM (active); in experiment [2], 10.5 µM (active); in experiment [3], 9.35 µM (active); in experiment [4], 5.25 µM (active); in [5], 4.17 µM (active); in experiment [7], 8.33 µM (active). In experiment [8], the IC50 is 4.17 µM (active).
Take `O=C(O)c1ccccc1C(=O)Nc1ccc(-c2ccccc2)cc1`: the compound was classed as inactive in [1], in [2], in experiment [3], in experiment [4], in experiment [5] and in [7]. Moreover, in experiment [8], the compound was classed as inactive.

Source of the values: PubChem BioAssay.
